Assay outcomes deposited in PubChem by several laboratories.
This is a sample that favours compounds with a hit; in the whole collection about 3.8% have one here.
FGF22 binding: shifts melting point of recombinant human FGF22; Q9HCT0; recombinant FGF22 thermal shift, SYPRO orange fluorescence; percent of sucrose octasulfate shift, DMSO zero; activity (Tm shift, normalised), % at 9.99 µM; hit rate 1.5% among 340,000; AID 651658;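 active = mean Tm shift, scaled 0 neutral to 100 positive control, at about 1.3% or above, every replicate too, limit read from the data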
Ecoli rRNA inh: inhibitors of bacterial rRNA selective over humanized ribosomes; E. coli WT GFP vs humanized-ribosome RFP mutants, fluorescence, 24 h; active compounds read low; DMSO median 0, no signal -100; GFP signal change (wild-type ribosome), % (no concentration beside the values); hit rate 1.6% among 350,000; AID 720706;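 active = significant combined selectivity score with lowered wild-type GFP, culture density cut under 30%, mutant RFP and density less affected; inactive = any of these conditions unmet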
KLK7 zymogen act: activators of human kallikrein-7 zymogen; purified proKLK7, EDANS-DABCYL substrate fluorescence; 100% is mature enzyme control, 0% vehicle; activation, % at 7 µM; hit rate 0.9% among 370,000; AID 652039;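 active = activation above the mean of all tested compounds plus 3 SD, computed per campaign excluding outliers beyond control limits, cut at about 13% in these data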
ADAM10 inh: ADAM10 inhibition, QFRET primary screen; inhibition, % at 7 µM; AID 720582; recombinant ADAM10, EDANS/DABCYL FRET peptide cleavage, 3 h; hit rate 0.62% among 370,000;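 active = inhibition above a per-campaign cutoff equal to the mean of compounds falling between control-based bounds plus 3 SD, cut at about 20% in these data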;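 note: 0% = DMSO wells while the 100% control is not disclosed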
ADAM17 inh: inhibitors of human ADAM17 | hit rate 0.83% among 370,000 | inhibition, % at 6.95 µM | P78536 | AID 720648 | recombinant ADAM17, EDANS/DABCYL FRET peptide cleavage;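 active = inhibition above the mean of compounds lying between control limits plus 3 SD, set per campaign, cut at about 8.5% in these data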;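 note: 0% = DMSO-only wells as the low control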
Target sequence (P78536 215-824 limits assumed): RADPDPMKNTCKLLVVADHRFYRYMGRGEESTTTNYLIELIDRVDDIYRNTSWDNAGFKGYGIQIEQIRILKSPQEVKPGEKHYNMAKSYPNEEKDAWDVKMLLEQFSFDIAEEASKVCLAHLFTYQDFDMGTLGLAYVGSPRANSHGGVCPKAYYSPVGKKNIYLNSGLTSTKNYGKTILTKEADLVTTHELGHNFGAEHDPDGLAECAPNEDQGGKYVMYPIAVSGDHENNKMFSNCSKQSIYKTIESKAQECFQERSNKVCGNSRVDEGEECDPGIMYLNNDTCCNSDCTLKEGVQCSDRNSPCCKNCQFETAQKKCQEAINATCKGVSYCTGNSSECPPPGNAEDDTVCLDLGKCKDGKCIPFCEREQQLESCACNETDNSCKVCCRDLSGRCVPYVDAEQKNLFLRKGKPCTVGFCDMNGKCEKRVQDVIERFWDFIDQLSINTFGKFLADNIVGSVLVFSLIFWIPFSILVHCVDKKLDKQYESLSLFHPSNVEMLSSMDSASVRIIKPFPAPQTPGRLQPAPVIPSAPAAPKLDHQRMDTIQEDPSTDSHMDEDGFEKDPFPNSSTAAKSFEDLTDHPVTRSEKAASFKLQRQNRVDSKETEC
KLK7 act conf: proKLK7 activation, confirmation | shares compounds with KLK7 zymogen act | purified proKLK7, EDANS-DABCYL substrate fluorescence; scaled: vehicle 0, mature enzyme 100 | activation, % at 7 µM | hit rate 68% among 3,200 | AID 686949;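 active = activation, as change over the incubation, above the mean of all tested compounds plus 3 SD, cut at about 13% in these data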
EDANS interfere: counter-screen for kallikrein-7 activators: EDANS-DABCYL optical interference | shares compounds with KLK7 zymogen act | EDANS-DABCYL substrate fluorescence interference, no enzyme, 4 h; solvent 0%, active enzyme control 100% | activation, % at 7 µM | hit rate 80% among 3,200 | AID 686952;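 active = activation above the all-compound mean plus 3 SD, ignoring values outside control-based bounds, cut at about 4.8% in these data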;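 note: value is the 4 h activation minus the activation read at time zero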
K7 EDANS ctr: EDANS fluorescence interference in dose response, no enzyme; shares compounds with KLK7 zymogen act; EDANS-DABCYL peptide fluorescence interference; EC50, µM; hit rate 20% among 250;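 active = compounds that raise the fluorescence signal in this interference counterscreen, with EC50 at or below 10 µM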;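 note: intact quenched peptide substrate alone read at 355 nm excitation and 520 nm emission; signal is fluorescence gain from T0 to T4 after four hours at room temperature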
Numbers without * were called inactive.

What do the screens show for `COc1ccc(-c2cnc3c(c2)C(=O)N([C@@H](C)CO)C[C@@H](C)[C@H](CN(C)C(=O)C2CCC2)O3)cc1`?
FGF22 binding: -0.2; Ecoli rRNA inh: 0.5

What do the screens show for `Cc1ccc(NC(=O)NC2=NN(c3ccccc3)C(=O)/C2=C2/CCCN2C)cc1`?
FGF22 binding: 0.2; Ecoli rRNA inh: 9.5; KLK7 zymogen act: 0.6; ADAM10 inh: -3.8; ADAM17 inh: -7.7

Results for Cc1c(O)ccc2c(CC(=O)N[C@@H](Cc3ccc(O)cc3)C(=O)O)cc(=O)oc12 ?
FGF22 binding: -0.1; Ecoli rRNA inh: -1.3; KLK7 zymogen act: 39.5*; ADAM10 inh: inactive; ADAM17 inh: inactive; KLK7 act conf: 64.6*; EDANS interfere: 68.5*

Results for CCN(CC)CCN1C(=O)c2ccccc2NC1c1cccc(F)c1 (stereo unspecified) ?
KLK7 zymogen act: 71.5*; ADAM10 inh: inactive; ADAM17 inh: -349.7; KLK7 act conf: 34.8*; EDANS interfere: 33.4*

How did CC1(C)CC(=O)C2=C(C1)N(CCN1CCOCC1)C1=C(C(=O)CC(C)(C)C1)C2c1cccc(F)c1 do in these assays?
KLK7 zymogen act: 33.9*; ADAM10 inh: inactive; ADAM17 inh: -304.1; KLK7 act conf: 23.2*; EDANS interfere: 20.1*

What do the screens show for `O=C(C[C@H]1CC[C@H]2[C@@H](COC[C@H](O)CN2CCC(F)(F)F)O1)NCc1ccc(Oc2ccccc2)cc1`?
FGF22 binding: -0.2; Ecoli rRNA inh: -13.2

Results for CC(=O)c1ccc(-c2cccs2)s1 ?
FGF22 binding: 0.2; Ecoli rRNA inh: -0.6; KLK7 zymogen act: 63.3*; ADAM10 inh: inactive; ADAM17 inh: inactive; KLK7 act conf: 63.3*; EDANS interfere: 68.5*

Results for Cc1ccc(NC(=O)Nn2cnnc2)cc1 ?
FGF22 binding: -0.1; Ecoli rRNA inh: 4.1; KLK7 zymogen act: 0.9; ADAM10 inh: 1.6; ADAM17 inh: -6.3

Results for CCCCNc1nc(-c2ccccc2)cc(C(F)(F)F)c1C(N)=O ?
FGF22 binding: 0.1; Ecoli rRNA inh: -14.3; KLK7 zymogen act: 19.2*; ADAM10 inh: -244.2; ADAM17 inh: -76.5; KLK7 act conf: -4.6; EDANS interfere: -4.6

How did CC[C@@H]1C(c2ccccc2)=NN(c2ccccc2)[C@H]1C(=O)N1CCOC1=O do in these assays?
FGF22 binding: -0.2; Ecoli rRNA inh: -7.6; KLK7 zymogen act: 186.8*; ADAM10 inh: -123.0; ADAM17 inh: -31.9; KLK7 act conf: 161.1*; EDANS interfere: 131.2*

Results for C[C@H](CO)N1C[C@H](C)[C@@H](CN(C)Cc2ccncc2)Oc2cc(-c3ccccc3F)ccc2S1(=O)=O ?
FGF22 binding: -0.4; Ecoli rRNA inh: -32.6

Results for COc1ccc(/C=C/C(=O)Nc2ccc(C(C)=O)cc2)cc1S(=O)(=O)N1CCOCC1 ?
FGF22 binding: 0.1; Ecoli rRNA inh: 11.4; KLK7 zymogen act: -0.2; ADAM10 inh: -5.7; ADAM17 inh: 0.1

Results for CCc1cc(=O)oc2c(CN3CCCC3)c(O)c(Cl)cc12 ?
KLK7 zymogen act: 83*; ADAM10 inh: inactive; ADAM17 inh: inactive; KLK7 act conf: 68*; EDANS interfere: 71*

How did COc1ccc(CN(C)C[C@@H]2Oc3ccc(NC(=O)C4CC4)cc3CC(=O)N([C@@H](C)CO)C[C@H]2C)cc1 do in these assays?
FGF22 binding: 0.6; Ecoli rRNA inh: 0.7

What do the screens show for `CO[C@@H]1CN(C)C(=O)c2cc(NS(=O)(=O)CC(F)(F)F)ccc2OC[C@H](C)N(C(=O)NC(C)C)C[C@H]1C`?
FGF22 binding: -0.1; Ecoli rRNA inh: 0.7

Results for COc1ccccc1NS(=O)(=O)c1cccc(NC(=O)Nc2ccccc2)c1 ?
FGF22 binding: 0.1; Ecoli rRNA inh: -11.1; KLK7 zymogen act: -0.4; ADAM10 inh: 19.6; ADAM17 inh: 5.0

Results for C[C@@H]1CN([C@@H](C)CO)S(=O)(=O)c2ccc(C#Cc3ccncc3)cc2O[C@H]1CN(C)C(=O)Nc1ccc2c(c1)OCO2 ?
FGF22 binding: 0.0; Ecoli rRNA inh: -6.7

Results for Cc1c(C)c2cc(Cl)c(O)c(CN(C)C)c2oc1=O ?
KLK7 zymogen act: 73.8*; ADAM10 inh: inactive; ADAM17 inh: inactive; KLK7 act conf: 62.6*; EDANS interfere: 65.3*

How did CCc1cc2c(CN3CCN(CCO)CC3)cc(=O)oc2cc1O do in these assays?
KLK7 zymogen act: 48.9*; ADAM10 inh: inactive; ADAM17 inh: inactive; KLK7 act conf: 56.9*; EDANS interfere: 67.2*

What do the screens show for `Nc1ccc2nc(-c3ccccc3)[nH]c2c1`?
KLK7 zymogen act: 77.4*; ADAM10 inh: inactive; ADAM17 inh: inactive; KLK7 act conf: 61.2*; EDANS interfere: 75.6*

How did C[C@H]1CN([C@@H](C)CO)C(=O)Cc2cc(NC(=O)c3ccncc3)ccc2O[C@H]1CN(C)S(C)(=O)=O do in these assays?
Ecoli rRNA inh: 2.8

Results for COc1ccc(N2C(=O)CC(Sc3nc4ccccc4s3)C2=O)cc1 (stereo unspecified) ?
FGF22 binding: 0.1; Ecoli rRNA inh: 16.2; KLK7 zymogen act: -0.6; ADAM10 inh: -1.1; ADAM17 inh: 7.7

What do the screens show for `CNc1cc(C)c(C#N)c2nc3ccccc3n12`?
FGF22 binding: -0.1; Ecoli rRNA inh: -7.0; KLK7 zymogen act: 33.3*; ADAM10 inh: inactive; ADAM17 inh: inactive; KLK7 act conf: 93.3*; EDANS interfere: 77.2*

Results for O=C(c1cccnc1)N1CC[C@@H]2[C@H]1c1cc(C#Cc3cccnc3)ccc1N[C@@H]2CO ?
FGF22 binding: -0.7; Ecoli rRNA inh: 0.1

What do the screens show for `CCc1c(C)c2cc(Cl)c(O)c(CN3CCCCC3)c2oc1=O`?
KLK7 zymogen act: 51*; ADAM10 inh: inactive; ADAM17 inh: inactive; KLK7 act conf: 69*; EDANS interfere: 72*

Results for COCCNc1cc(C)c(C#N)c2nc3ccccc3n12 ?
KLK7 zymogen act: 37.3*; ADAM10 inh: inactive; ADAM17 inh: inactive; KLK7 act conf: 34.4*; EDANS interfere: 46.0*

How did COc1ccccc1-c1nnc(SC2CCc3ccccc3NC2=O)s1 (stereo unspecified) do in these assays?
KLK7 zymogen act: 12.9*; ADAM10 inh: -23.5; ADAM17 inh: -10.9; KLK7 act conf: -4.0; EDANS interfere: 6.3*
